A selection: hits, their analogues and other compounds. The true share with any hit is near 2.3%.
Granule exo inh: blocks lytic granule exocytosis; 0.66% of 360,000 active; TALL-104 LAMP-1 surface exposure, flow cytometry; cells stimulated with thapsigargin and PMA; inhibition, % at 10 µM; AID 651702;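 active = inhibition above about 55%, limit read from the data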
ABHD5 PLIN5 PPI: blocks binding of human ABHD5 to perilipin-5; Split G. princeps luciferase complementation, luminescence, 4 h; AID 602281; 0.78% of 360,000 active; inhibition, % at 4 µM; Q00G26+Q8WTS1;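 active = inhibition above the mean inhibition across every tested compound plus 3 SD, cut at about 22% in these data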;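 note: 0% = DMSO only wells and the 100% control is not disclosed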
B2AR ag: agonists of human beta-2 adrenergic receptor inducing internalization; P07550; Am2.2-beta2AR cells, FAP receptor internalization, flow cytometry; response, % (concentration not given with the values); 0.43% of 340,000 active;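 active = response above a set limit, near 3 SD of response in nonfluorescent compounds, cut at about 42% in these data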
HTR2A ag: agonists of mouse serotonin 5-HT2A receptor (HTR2A). CHO-K1 mHTR2A beta-arrestin complementation, luminescence; percent of 30 µM serotonin response. 0.66% of 360,000 active. activation, % at 7.6 µM. P35363;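 active = activation above a run cutoff, the mean activation of all tested compounds plus 3 SD, cut at about 14% in these data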;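 note: 0% = plate median of compound wells and 100% = 30 µM serotonin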
NTR1 ag: NTR1 (human) agonism; NTR1-U2OS beta-arrestin-GFP spot imaging, agonist mode; P30989; 0.17% of 330,000 active; activation, % at 20 µM;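 active = activation at or above 40% of the spot to cytoplasm intensity ratio, with at least 20 cells analyzed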;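 note: 0% = DMSO without peptide and 100% = 100 nM NTR1 peptide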
Target sequence (P30989 whole entry, looked up): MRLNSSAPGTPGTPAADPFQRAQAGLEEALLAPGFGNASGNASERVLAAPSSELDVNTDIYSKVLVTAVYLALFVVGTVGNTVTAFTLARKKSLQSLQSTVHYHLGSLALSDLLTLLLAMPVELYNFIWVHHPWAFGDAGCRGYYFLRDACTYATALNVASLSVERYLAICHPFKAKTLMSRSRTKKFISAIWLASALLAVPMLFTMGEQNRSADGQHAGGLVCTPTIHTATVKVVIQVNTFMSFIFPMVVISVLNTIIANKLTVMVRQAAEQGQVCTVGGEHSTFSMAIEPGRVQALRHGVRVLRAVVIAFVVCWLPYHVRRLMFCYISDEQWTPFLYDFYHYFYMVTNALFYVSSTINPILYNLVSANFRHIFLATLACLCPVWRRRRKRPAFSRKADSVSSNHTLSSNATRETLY
Exocytosis CP01: blocks lytic granule exocytosis. shares compounds with Granule exo inh. TALL-104 cells, LAMP-1 externalization, flow cytometry; stimulated with PMA plus thapsigargin. inhibition, % at 10 µM. 11% of 1,500 active; in the data active = inhibition above about 60%;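 note: 0% = stimulated vehicle wells and 100% = unstimulated wells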
The depositor's hits bear a star; . = no result given.

SMILES | Granule exo inh | ABHD5 PLIN5 PPI | B2AR ag | HTR2A ag | NTR1 ag | Exocytosis CP01
Cc1ccc(C)c(NC(=O)CN(C)C(=O)c2ccccc2OCc2ccccc2Cl)c1 | 2.6 | 4.2 | -2.5 | -4.8 | 3.8 | .
CCc1ccccc1N(C)S(=O)(=O)c1ccc(-c2cc(C)no2)s1 | 68.4* | -7.6 | -6.1 | -8.3 | 2.7 | -9.7
COC(C[C@@H](O)[C@H](C)[C@@H](O)COCc1ccccc1)OC | 69.5* | 0.2 | 6.7 | 0.9 | -0.7 | -4.9
Cc1ccsc1C(=O)NN=C1CCCCCC1 | -0.8 | 1.1 | 3.9 | 2.4 | 2.5 | .
O=C(Cn1nc(-c2ccccc2)c2ccccc2c1=O)Nc1ccc(F)cc1 | -2.7 | 7.9 | -6.2 | -4.9 | 2.1 | .
COCCNC(=S)N(CCc1c(C)[nH]c2ccc(F)cc12)Cc1ccc(C)cc1 | 77.1* | -5.2 | 1.3 | -2.7 | 3.5 | 22.8
CCc1ccc(-c2cc(C)no2)cc1S(=O)(=O)N1CCOc2ccccc21 | 89.3* | -1.9 | -18.3 | -0.6 | 2.9 | -2.1
CC(=O)NS(=O)(=O)c1ccc(NC(=O)c2oc3c(Cl)cccc3c2C)cc1 | . | . | . | . | -2.6 | .
CCOc1cccc(-c2nnc3n2N=C(c2cc(OC)ccc2OC)CS3)c1 | 75.1* | 3.1 | -9.8 | 6.7 | 2.6 | 7.1
CCOc1ccc(Br)cc1CN(CC)CC | -7.9 | 4.6 | -3.7 | -1.9 | -0.6 | .
COc1ccc2cc(C(=O)C3CCCN(C(=O)c4cccnc4)C3)ccc2c1 (configuration not stated) | 9.0 | -5.9 | -7.2 | 6.1 | 0.3 | .
COc1cc2c(cc1OC)CN(c1ccc([N+](=O)[O-])cc1C#N)CC2 | 77.4* | 12.6 | -7.5 | -2.3 | 0.6 | -3.0
CCN1C[C@@H]2[C@@H]3C(=O)N(C)C(=O)[C@@H]3[C@](Cc3ccccc3)(C(=O)OC)N2C1=NCc1ccccc1 | -8.9 | 5.0 | -1.0 | 8.1 | . | .
CN1C2CCC1CC(OC(=O)C(CO)c1ccccc1)C2 (configuration not stated) | . | -4.3 | -13.6 | -8.1 | -1.3 | .
COc1ccc(C(CNC(=O)CSc2ccccc2C)N(C)C)cc1 (configuration not stated) | 29.0 | -3.1 | -2.3 | -1.1 | 0.6 | .
CCN(CC)Cc1ccc(NC(=O)c2sc3cc(Cl)ccc3c2Cl)cc1 | 81.1* | 11.0 | 15.0 | -5.5 | 3.0 | 24.3
O=C(O)c1cc(S(=O)(=O)N2CCCCC2)ccc1Cl | -5.7 | 5.4 | 1.7 | 3.8 | -0.2 | .
O=C(/C=C/c1ccco1)NC(=S)Nc1cccc(C(=O)O)c1 | -1.1 | 8.4 | -4.9 | -4.3 | -0.1 | .
Fc1cccc(CCN2CCNC[C@@H]2CC2CCCCC2)c1 | 61.8* | 5.3 | 24.0 | -7.1 | 1.5 | -11.3
CCc1nc(N2CCN(CC(=O)NCC3CCCO3)CC2)c(C#N)c2c1COC(C)(C)C2 (configuration not stated) | -1.1 | 4.7 | -0.6 | 2.0 | 1.7 | .
O=C(COc1ccccc1)Nc1cc(C(F)(F)F)ccc1N1CCCC1 | 73.6* | -2.3 | 4.0 | -0.6 | 5.1 | -13.0
Cc1ccc(S(=O)(=O)CCC(=O)N(CCCN2CCOCC2)c2nc3ccccc3s2)cc1 | 65.0* | 3.0 | 4.1 | -5.8 | 6.9 | -7.6
Cc1ccc(S(=O)(=O)N(Cc2cc3ccccc3[nH]c2=O)c2cccc(C)c2)cc1 | 2.8 | -3.4 | -15.0 | 3.2 | 10.2 | .
O=C(/C=C/c1ccc(F)cc1)NC(=S)Nc1ccccc1 | -15.2 | -0.2 | 0.9 | -2.4 | 1.6 | .
O=C(CSc1nnc(-c2ccc(O)cc2)n1Cc1ccco1)c1ccccc1 | 4.0 | 2.2 | -1.3 | -5.3 | -1.2 | .
SMILES | Granule exo inh | ABHD5 PLIN5 PPI | B2AR ag | HTR2A ag | NTR1 ag | Exocytosis CP01
c1ccc(CCNc2ccnc3cc4ccccc4cc23)cc1 | 55.6* | 18.2 | 80.7* | -7.2 | . | 91.7*
CCCCc1ccc(S(=O)(=O)NC2CCS(=O)(=O)C2)cc1 (configuration not stated) | -9.2 | -10.2 | -2.1 | 4.1 | 1.9 | .
Clc1ccc(-c2nnc(Sc3nc4ccccc4o3)c3ccccc23)cc1 | 0.0 | 9.1 | 12.7 | -5.1 | 6.6 | .
Cc1ccc2c(CN(C)Cc3ccc(Cl)cc3Cl)cc(=O)oc2c1 | 66.6* | -2.1 | -1.1 | 1.0 | 2.2 | -9.4
O=C(Cn1ncc(Cl)c(Cl)c1=O)N1CCN(Cc2ccccc2)CC1 | -1.0 | 5.5 | 16.5 | -2.6 | . | .
CCCCCc1c(-c2ccccc2OC)ncn1CCc1ccccc1OC | 67.7* | 4.2 | . | -6.2 | . | 38.5
Cc1ccc(S(=O)(=O)c2cc3c(=O)n4cccc(C)c4nc3n(C3CCCCC3)c2=N)cc1 | 8.0 | 0.1 | -6.2 | -5.6 | 3.6 | .
COc1ccc2nc3c(c(-c4ccccc4)c2c1)CCC3 | 66.5* | -0.3 | 0.3 | 5.5 | 2.4 | 3.2
C[C@@H]1CN([C@@H](C)CO)C(=O)c2cc(NC(=O)Nc3ccc4c(c3)OCO4)ccc2O[C@H]1CN(C)S(=O)(=O)c1cn(C)cn1 | 63.6* | 0.0 | -7.8 | 2.1 | 0.9 | -14.4
CC(C)CCNC(=O)C1CCN(Cc2cccc(OCc3ccccc3)c2)CC1 | 68.7* | 2.2 | 4.8 | -9.0 | 2.7 | -10.4
CN(C)CCCN(C(=O)c1ccc(Br)s1)c1nc2cc3c(cc2s1)OCCO3 | 21.8 | 11.0 | 19.3 | -10.7 | 4.1 | .
CCOC(=O)c1c(CSc2ccc(CC)cc2)oc2ccc(O)c(CN(C)C)c12 | 80.4* | 21.0 | 16.4 | -10.3 | 13.5 | 42.6
COC(=O)c1c(NC(C)=O)csc1C | -1.6 | 0.1 | 2.1 | -0.4 | 1.2 | .
COC1=CC(=O)c2c(ccc3ncnc(N)c23)C1=O | 88.4* | 55.3* | -28.7 | -2.3 | . | 14.0
CN(CCCC1CCCC1)C(=O)c1cc(COc2c(F)cccc2F)on1 | 8.2 | 2.7 | -1.1 | -2.6 | 5.5 | .
COc1ccccc1NC(=O)c1ccc(C(=O)c2ccccc2)o1 | 86.3* | 3.5 | -10.5 | -8.0 | 0.9 | -0.5
COC(=O)c1sccc1NC(=S)Nc1ccc(F)cc1F | 60.0* | -8.2 | 2.4 | 8.4 | 0.3 | -4.5
Cc1ccc(C(C)C)c(OCCNCc2ccccc2)c1 | 83.2* | -7.2 | 11.4 | 10.1 | 4.8 | -11.6
COc1ccc(OC)c(Nc2nc(C3CC3)nc3c2nnn3Cc2ccccc2)c1 | 60.1* | -7.2 | -8.1 | -5.0 | 1.8 | -5.2
COc1ccc(OC)c(CN2CCC(Cc3ccccc3)CC2)c1 | 59.9* | 4.5 | 5.3 | -8.3 | -0.4 | -12.2
Cc1ccc(OCc2ccc(-c3ccccc3)cc2)c([N+](=O)[O-])n1 | 88.1* | 1.1 | 13.6 | -5.4 | 11.3 | -3.4
COCCn1c(SCCOc2ccccc2)nc2ccccc2c1=O | 67.0* | 4.2 | -6.7 | -4.4 | 13.5 | 14.1
CC1CN(S(=O)(=O)c2cccc(C(=O)NCc3ccco3)c2)CC(C)O1 (configuration not stated) | 3.4 | 3.6 | -6.9 | -2.2 | -2.8 | .
Oc1ccc(-c2c(-c3ccsc3)sc3ccccc23)cc1 | 86.7* | -11.9 | -6.6 | -9.2 | 29.5 | -3.4
CCc1ccc(S(=O)(=O)Nc2cc(SCC(=O)O)c(O)c3ccccc23)cc1 | 66.9* | 2.5 | 13.1 | -1.9 | 0.4 | -3.4

Assay outcomes from PubChem BioAssay.
